This note sets out measurements from PubChem BioAssay (Tox21).

Inconclusive results are not listed. Unmarked numbers belong to inactive results. The call rests on the fitted dose curve; in most records, active means well fitted cell-killing curve with a large enough effect in the repeat runs; inconclusive means weak or mixed curves, or effect the other way; inactive means no such curve, though single readings can be large or run the other way.
On the % scale 0 is the no-effect control and ±100 the full control effect.

The nature of the assay: qHTS assay to identify small molecule antagonists of the sonic hedgehog signaling (Shh) pathway - cell viability counter screen (AID 1259367). Further: nearly all actives have a fitted effect of over 55% in size. As to conditions: NIH/3T3 Gli1-Luc viability, CellTiter-Fluor, 24 h; series mostly up to 92.4 µM; viability change, negative = cytotoxic: at the top concentration. The text has this:
National Center for Advancing Translational Sciences [NCATS]
NIH Chemical Genomics Center [NCGC]
U.S. Environmental Protection Agency [EPA]
National Institutes of Environmental Health Sciences [NIEHS]
National Toxicology Program [NTP]
U.S. Food and Drug Administration [FDA]
The sonic hedgehog (Shh) pathway is essential for normal embryonic development. Dysregulation of the Shh pathway can cause severe developmental defects in organs. Therefore chemicals that interfere with the pathway are potential developmental toxicants. A cell line designated 3T3Gli1-Luc (DMB/OARSA/CFSAN/FDA, Laurel, MD), a NIH/3T3 derived clone containing stably integrated Gli1-Luc reporter is used to detect chemical interference of the Shh pathway, by changes in the expression of the firefly Luc gene under the control of the Gli1 transcriptional response element. This cell line was used to screen Tox21 libraries for identifying and prioritizing the potential developmental toxicants that interfere Shh pathway. Conditioned medium-stimulated mode was used to screen for chemicals inhibiting Shh signaling. The cytotoxicity of the compounds was tested in parallel by measuring the cell viability using CellTiter-Fluor assay system (Promega, Madison, WI) in the same wells.
Tox21 Assay Protocol Summary:
3T3 Gli1-Luc cells were dispensed at 2,000 per well in 5uL of culture medium into white solid bottom 1536-well plates (Greiner Bio-One, Monroe, NC) using a Multidrop Combi (Thermo Scientific, Waltham, MA) dispenser. The assay plates were incubated at 37 C and 5% CO2 for 4hr, and then 23nL of compounds dissolved in DMSO and positive control were transferred using a Pintool station (Wako, San Diego, CA). The compound transfer was followed by the addition of 1ul conditioned medium or assay buffer using two separate tips of Flying Reagent Dispenser (FRD, Aurora Discovery, San Diego, CA). The assay plates were incubated at 37C and 5% CO2 for 24hr. For viability read, after 23hr of compound treatment, 1uL of CellTiter-Fluor reagent (Promega Corporation, Madison, WI) was added to each well of the assay plates using Flying Reagent Dispenser (FRD, Aurora Discovery, San Diego, CA) and incubated the assay plates at 37C for 1hr. The fluorescence signal was quantified using a ViewLux plate reader (Perkin Elmer, Shelton, CT).
On the technique in general: In qHTS, concentration-response curves come from the screen itself.
With `COc1cc(C)nc(-n2nc(C)cc2OC)n1`, the “viability change, negative = cytotoxic” value was -0.0795% [at 42.5 µM].
Under `C=CCCC(=O)O` stands 1.93%.
The result for `CCN1C=CN(C)C1C` (stereo not given) reads 1.33%.
Under `CC12CCC(C(=O)C1=O)C2(C)C` (stereo not given) stands 1.69%; under `O=C(CO)[C@@H](O)[C@H](O)[C@H](O)CO`, 7.23%.
With `CN(C)CCCCCCN(C)C`, the “viability change, negative = cytotoxic” value is -2.64%.
Take `Cc1cccc(C)c1NC(=O)CC12CCCN1CCC2`: the “viability change, negative = cytotoxic” value is 4.35% [at 42.5 µM].
Under `CCCCCCCCCCOc1cc2c(=O)c(C(=O)OCC)c[nH]c2cc1OCC` stands 5.79% [at 8.39 µM].
Under `CC1=NS(=O)(=O)c2cc(Cl)ccc2N1` stands -1.32% [at 42.5 µM].
The result for `CCCCc1ccc2c(n1)[C@@H](c1ccc(OC)cc1C[C@H](C)C(=O)O)[C@H](C(=O)O)[C@H]2c1ccc2c(c1)OCO2` reads -5.46%.
Regarding `CO[Si](C)(OC)c1ccccc1`, the “viability change, negative = cytotoxic” value is -1.21%.
The result for `Cc1ccnc(NS(=O)(=O)c2ccc(N)cc2)n1` reads 3.2% [at 42.5 µM].
For the molecule `COC(=O)Nc1ccc(Cl)c(Cl)c1`, the “viability change, negative = cytotoxic” value was 9.65%.
Under `CCCn1cc[n+](C)c1C` stands 0.776%; under `CCOC(=O)c1cnc2c(cnn2CC)c1NN=C(C)C`, 2.15% [at 42.5 µM].
The result for `Cc1ccc(C(=O)Nc2ccc(S(=O)(=O)O)c3cc(S(=O)(=O)O)cc(S(=O)(=O)O)c23)cc1NC(=O)c1cccc(NC(=O)Nc2cccc(C(=O)Nc3cc(C(=O)Nc4ccc(S(=O)(=O)O)c5cc(S(=O)(=O)O)cc(S(=O)(=O)O)c45)ccc3C)c2)c1` reads 4.8% [at 42.5 µM]; that for `CCCC(C)C(=O)OCC` (stereo not given), 9.58%.
Under `N[C@@H](CCC(=O)O)C(=O)O` stands 0.75%; under `CC1OC1C1CCC2(C)OC2C1` (stereo not given), -0.321%; under `CN(C)[C@@H]1C(=O)C(C(=O)NCN2CCCC2)=C(O)[C@@]2(O)C(=O)C3=C(O)c4c(O)cccc4[C@@](C)(O)C3C[C@@H]12` (stereo not given in full), 0.268% [at 42.5 µM].
For `COc1ccccc1OCC1CNC(=O)O1` (stereo not given), the “viability change, negative = cytotoxic” value was 2.79% [at 42.5 µM].
Under `C[C@@H]1C[C@H]2[C@@H]3C[C@H](F)C4=CC(=O)C(Cl)=C[C@]4(C)[C@@]3(F)[C@@H](O)C[C@]2(C)[C@@]1(O)C(=O)CO` stands 0.412% [at 42.5 µM]; under `CC[N+](C)(CC)CCOC(=O)C1c2ccccc2Oc2ccccc21`, 5.98% [at 42.5 µM].
For the molecule `C=CN1CCCCCC1=O`, the “viability change, negative = cytotoxic” value was 1.27%.
`OCCCCCO`: the “viability change, negative = cytotoxic” value was 1.04%.
For `Cc1ccc(C(=O)c2ccccc2)cc1`, the “viability change, negative = cytotoxic” value is -0.162%.
Under `CN1[C@@H]2CC[C@H]1CC(OC(=O)C(O)c1ccccc1)C2` (stereo not given in full) stands -4.09% [at 42.5 µM]; under `O=C(c1ccccc1O)c1ccccc1O`, -7.65%; under `NC(=O)N1c2ccccc2CC(=O)c2ccccc21`, -13.9% [at 42.5 µM].
`CCN[C@H]1C[C@H](C)S(=O)(=O)c2sc(S(N)(=O)=O)cc21`: the “viability change, negative = cytotoxic” value was 6.45% [at 42.5 µM].
Consider `O=C(O)CNC(=O)c1ccccc1`, for which the “viability change, negative = cytotoxic” value is 0.225% [at 42.5 µM].
On to `C=COC(=O)C(C)(CC)CCC(C)C` (stereo not given), for which the “viability change, negative = cytotoxic” value is 0.0131%.
The result for `CCOC(=O)C1=NOC(c2ccccc2)(c2ccccc2)C1` reads 0.875%.
In the case of `CCC1C(=O)OCC1Cc1cncn1C` (stereo not given), the “viability change, negative = cytotoxic” value is -3.4% [at 42.5 µM].
As to `CC(=O)N1C[C@H](O)C[C@H]1C(=O)O`, the “viability change, negative = cytotoxic” value is 5.68% [at 42.5 µM].
Under `CC(C#N)(CCC(=O)O)N=NC(C)(C#N)CCC(=O)O` (stereo not given) stands 0.407%.
For the molecule `CC(C)C1CCC(O)CC1` (stereo not given), the “viability change, negative = cytotoxic” value was -3.61%.
Under `CO[C@@]1(NC(=O)CSC[C@@H](N)C(=O)O)C(=O)N2C(C(=O)O)=C(CSc3nnnn3C)CS[C@@H]21` stands 5.78% [at 42.5 µM].
The result for `CC(=O)c1ccc2ccccc2c1` reads 0.0125%.
With `CCOC(=O)c1ccccc1`, the “viability change, negative = cytotoxic” value is -0.0152%.
